Each sequence was assayed on PPARg:RXRa (NR concentration 180 nM, RXRa partner concentration 90 nM) (assay: PBM binding z-score (relative to random genomic background probes); higher = stronger binding; sequences stand for … in GC…GCGATTGACAGCGTAGAATGAAGG).
Outline: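 Each nuclear receptor dimer, without ligand, was incubated for 1 h on custom Agilent 4×180K protein-binding microarrays. Binding was detected with antibodies against each partner (one per run), and scanned fluorescence was regression-normalized. The binding z-scores are referenced to random human genomic background probes.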
AATACAGGGTCACTAGGCCAGAGTGGGTACGAAT gave a PBM binding z-score of 8.11.
In the case of CCTCGGAGGACACCAGGAGGTCAGAGCTGCCAGA, the PBM binding z-score is reported as 0.153.
Sequence CGAACTAGGTCAAAGGATAGTGAAAGGCGACGTA has a PBM binding z-score of 8.97.
In the case of TAGCCTAGGTCAAGCGGGCCAGTATAGTGTCGGC, the PBM binding z-score is reported as 2.12.
Work on ATATGTAGGTTAGAGTCATTCAGAAAGTAGGGAA yielded a PBM binding z-score of 4.27.
Work on CGAACTAGGTCACCAGGACAGTTAAGAGGTTGGA yielded a PBM binding z-score of 8.53.
Work on ATTTGTAGGTTATCGGGTCATTCAGTTTGCGCAT yielded a PBM binding z-score of 6.03.
For CGAACTAGGTCAATGGACAGTGAAAGGCGACGTA, the PBM binding z-score was 6.92.
Work on CGAACTAGGTCAAAGGACTGTGAAAGGCGACGTA yielded a PBM binding z-score of 9.38.
CCTTCTGGGCCATTCAGAGGTCATTGATCATATG gave a PBM binding z-score of 1.85.
With CGAACTAGGTCACCATGACAGTGAAGAGGTTGGA the PBM binding z-score was 8.32.
CGAACTAGGTCACCAGGTCAGTGAAGAGGTTGGA showed a PBM binding z-score of 9.48.
Sequence GCTGCTAGGTCAGGATGGTCAGCTAACGGGTACG has a PBM binding z-score of 0.968.
Work on CGAACTAGGTCAAAGGACAGTGATAGGCGACGTA yielded a PBM binding z-score of 10.2.
Work on CCTACTGGGCCATCAGGTGATTGATATCAACGTT yielded a PBM binding z-score of 1.29.
ATATGTATGTTAGGGTCATTCAGAAAGTAGGGAA showed a PBM binding z-score of 4.3.
For CGTCCAAGGTCAATGCTAGGCCAGTGAAAGCATT, the PBM binding z-score was 3.02.
ATATGTTGGTTAGGGTCATTCAGAAAGTAGGGAA gave a PBM binding z-score of 3.15.
Sequence CGAGCTAGGTCAAAGGACAGTGAAAGGCGACGTA has a PBM binding z-score of 5.44.
With GATACAGGGGCAAGGCCAGAGTACGCGTATTGAT the PBM binding z-score was 0.875.
Work on CGAACTAGGTCACCAAGACAGTGAAGAGGTTGGA yielded a PBM binding z-score of 8.16.
Sequence ATATGTAGGTTAGGGTCATTAAGAAAGTAGGGAA has a PBM binding z-score of 7.9.
With TTACCAAGGTGAAAGGTCGTTGAAGCACGCCTTG the PBM binding z-score was 9.24.
In the case of CGTCCGAGGTCAAAGGTCAGTGAAGAGATGACGG, the PBM binding z-score is reported as 11.3.
AATACAGGATCACTAGGCCAGAGTAGGTACGAAT showed a PBM binding z-score of 1.19.
With ATATGTAGGTTAGGGTCATTCAAAAAGTAGGGAA the PBM binding z-score was 7.96.
In the case of CGTCTAAGGTCAAGGTCAGTGAAAGAGACTCGAA, the PBM binding z-score is reported as 6.86.
CGAACTAAGTCATCCAGGACAGTGAATACATTGA gave a PBM binding z-score of 0.532.
Work on CAAACTAGGTCACAGAGGTCAAACTCCGTGCGTA yielded a PBM binding z-score of 10.2.
CGTCCAAGGTCAGATAGGTCAGTGAATGCCGAGT showed a PBM binding z-score of 2.66.
In the case of CAAACTAGGTCACGAAAGGTCAACGTCGAATGAC, the PBM binding z-score is reported as 10.6.
With CCTACAGGGCCAAAGGTCATTGATTCCAATGCTC the PBM binding z-score was 8.97.
CGAACTAGGTAACCAGGACAGTGAAGAGGTTGGA showed a PBM binding z-score of 2.32.
GATACAAGGTCAGCTAGAGGCCAGAGTATGGAAA gave a PBM binding z-score of 3.95.
With CCTACTGGGGCACGAAAGGTCATTGATTCAGTGA the PBM binding z-score was 6.01.
With GCATATAGGTAATTCAAGGTGAAAGTCCGATTGT the PBM binding z-score was 0.967.
For ACTCGGAGGACAAATGTCAGAGCTACGCCAGTGA, the PBM binding z-score was 1.34.
For TCTCGGAGGACACGAAAGGTCAGAACTCGACATC, the PBM binding z-score was 1.1.
TAGCATAGGTCATGCGGGCCAGTATAGTGTCGGC showed a PBM binding z-score of 4.08.

— the supplement of paper PMC6555819
